According to the supplement of paper PMC3616981:
± gives the standard deviation of the averaged measurements.

Compound: CC(C)c1cccc(C(C)C)c1N1C(=O)c2ccc(O)cc2C1=O
Assay: reporter fold induction vs vehicle; higher = higher reporter activity
Outline: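 Values give reporter activity as fold induction compared with vehicle, averaged across replicates where available. The multiplexed cellular reporter system carried 48 cis and 25 trans constructs, and ToxCast Phase II chemicals were run at 8 concentrations from 0.091 to 200 µM.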

Target | reporter fold induction (0.091 µM) | reporter fold induction (0.274 µM) | reporter fold induction (0.823 µM) | reporter fold induction (2.469 µM) | reporter fold induction (7.407 µM) | reporter fold induction (22.22 µM) | reporter fold induction (66.67 µM) | reporter fold induction (200 µM)
CAR_TRANS | 1.1 | 0.946 | 0.997 | 0.985 | 0.814 | 0.835 | 0.84 | 0.343
E2F_CIS | 1.02 | 0.922 | 0.954 | 1.04 | 0.971 | 0.968 | 0.945 | 1.23
FoxO_CIS | 1.07 | 1.02 | 0.985 | 0.99 | 1.03 | 0.938 | 0.872 | 1.07
RORg_TRANS | 1.15 | 1.17 | 1.17 | 1.35 | 1.43 | 0.891 | 0.575 | 0.332
GLI_CIS | 1.04 | 0.925 | 1 | 1.04 | 0.914 | 0.833 | 1.19 | 2.1
PPARg_TRANS | 1.01 | 1.06 | 0.946 | 0.881 | 1.19 | 1.53 | 1.62 | 1.47
p53_CIS | 1.06 | 1.04 | 1.03 | 0.969 | 0.996 | 0.831 | 1.19 | 0.456
NRF1_CIS | 1.01 | 0.997 | 1.04 | 1.01 | 0.978 | 0.868 | 1.02 | 1.44
ERRg_TRANS | 1.02 | 1.11 | 1.14 | 1.02 | 0.941 | 1.07 | 0.845 | 0.391
DR4_LXR_CIS | 1.02 | 0.906 | 1 | 1.02 | 0.88 | 0.462 | 0.424 | 0.478
HSE_CIS | 0.991 | 0.939 | 1.05 | 1.05 | 0.985 | 0.942 | 1.81 | 3.95
Ahr_CIS | 0.965 | 0.977 | 0.949 | 1.01 | 1.06 | 1 | 2.27 | 1.09
RXRb_TRANS | 1.04 | 1.11 | 1.24 | 1.01 | 1.17 | 1.19 | 1.07 | 0.915
Sox_CIS | 0.965 | 1.03 | 1.03 | 1.04 | 0.984 | 1.19 | 1.19 | 2.17
TCF_b_cat_CIS | 1.06 | 0.944 | 1.13 | 1.06 | 0.839 | 0.671 | 0.77 | 0.204
VDR_TRANS | 1.07 | 1.13 | 1.1 | 1.39 | 1.07 | 1.41 | 1.2 | 1.54
M_32_TRANS | 1.03 | 0.997 | 1.07 | 1.09 | 1.08 | 1.08 | 0.964 | 1
ISRE_CIS | 1.23 | 0.874 | 1.04 | 0.962 | 0.9 | 0.883 | 0.605 | 0.362
TGFb_CIS | 1.08 | 0.916 | 0.91 | 0.906 | 0.939 | 1.03 | 1.23 | 0.915
RORb_TRANS | 0.758 | 0.955 | 0.81 | 1.32 | 0.966 | 0.625 | 0.434 | 0.342

Target | reporter fold induction (0.091 µM) | reporter fold induction (0.274 µM) | reporter fold induction (0.823 µM) | reporter fold induction (2.469 µM) | reporter fold induction (7.407 µM) | reporter fold induction (22.22 µM) | reporter fold induction (66.67 µM) | reporter fold induction (200 µM)
SREBP_CIS | 1.04 | 0.954 | 1.01 | 0.996 | 1.05 | 0.976 | 1.16 | 1.49
RARa_TRANS | 1.04 | 0.782 | 1.21 | 1.2 | 1.48 | 2.4 | 2.07 | 0.506
TAL_CIS | 1.06 | 0.981 | 1.01 | 0.98 | 1.11 | 1.09 | 1 | 1.28
NRF2_ARE_CIS | 1.19 | 1.1 | 0.995 | 0.886 | 1.15 | 1.48 | 2.47 | 0.886
CMV_CIS | 0.996 | 0.94 | 1 | 0.92 | 1.02 | 1.41 | 1.73 | 1.11
XTT_Cytotoxicity | 97.6 ± 5.6 | 107 ± 18 | 111 ± 0.85 | 108 ± 3.1 | 123 ± 3.8 | 111.2 ± 0.75 | 113.8 ± 0.46 | 106.5 ± 0.33
CRE_CIS | 1.08 | 1.03 | 1.01 | 0.951 | 1.11 | 1.17 | 2.03 | 3.21
Myc_CIS | 1.01 | 1.03 | 0.99 | 0.982 | 1.09 | 1.04 | 1.05 | 2.33
GR_TRANS | 0.906 | 1.07 | 1.06 | 1.18 | 0.95 | 1.13 | 1.24 | 1.38
LXRb_TRANS | 1.17 | 1.09 | 1 | 1.16 | 0.89 | 0.837 | 1.13 | 1.11
RXRa_TRANS | 0.986 | 0.983 | 1.1 | 0.957 | 1.09 | 1.31 | 1.31 | 1.84
MRE_CIS | 1.05 | 0.983 | 1 | 0.924 | 1.22 | 1.2 | 1.8 | 3.72
EGR_CIS | 1.05 | 0.979 | 0.95 | 0.927 | 1.1 | 1.2 | 1.64 | 2.7
M_19_CIS | 1.01 | 1.01 | 0.978 | 1.01 | 0.961 | 0.953 | 1.05 | 0.776
RARb_TRANS | 0.778 | 0.835 | 0.897 | 0.861 | 1.51 | 1.95 | 1.29 | 0.429
M_06_TRANS | 0.964 | 1.01 | 0.995 | 1.01 | 1.01 | 1 | 0.996 | 0.992
PXRE_CIS | 1.22 | 1.56 | 0.755 | 0.738 | 6.98 | 6.26 | 2.42 | 0.398
HNF4a_TRANS | 1.1 | 1.42 | 0.883 | 1.11 | 1.1 | 1.07 | 0.715 | 0.473
PPRE_CIS | 1.02 | 0.905 | 1.09 | 0.944 | 1.08 | 1.21 | 2.59 | 1.68
PXR_TRANS | 1.15 | 2.07 | 3.25 | 4.39 | 3.39 | 3.71 | 3.61 | 1.33
